Source: PubChem (National Center for Advancing Translational Sciences (NCATS))
Compounds with a hit are over-represented: about 2.3% of the library has one in this group of screens.
A549 tox-1: A549 cytotoxicity, counter-screen for Nrf2 inhibitors; 0.16% of 390,000 active; A549 ARE-Fluc cells, CellTiter-Fluor viability, 18-24 h; Potency, µM (top dose mostly 46 µM), inactives show at the top dose activity change, negative = cytotoxicity, most hits filed as inhibitors; also: potency is read from the fitted curve at half-maximal effect; % is scaled to controls: 0 for no effect and ±100 for the full control effect
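A549 ARE-Fluc cells in 5% FBS OPTI-MEM, 5000 cells/well, rested 2 h then exposed to compounds in concentration-response for 18-24 h at 37 °C. Viability by CellTiter-Fluor fluorescence (Ex 405/Em 525) after 30 min; luciferase luminescence (BugLite, 15 min, RT) read afterwards.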
Nrf2 ARE act: activates Nrf2 signaling. AREc32 ARE-luciferase reporter (MCF7-derived line), luminescence, 24 h. Potency, µM (series often up to 46.1 µM), inactives show at the top dose activation, most hits filed as activators. 0.31% of 410,000 active; also: potency is read from the fitted curve at half-maximal effect; % of control where 0% means no effect; nearly all actives have a fitted effect of over 65% in size
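AREc32 cells carrying an ARE-driven firefly luciferase, 1000 cells/well in OPTI-MEM with 5% FBS, dosed after overnight attachment and incubated 24 hr at 37 deg C. Steady-Glo luminescence read after 30 min at RT.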
Nrf2 inh: Nrf2 pathway inhibition; A549 ARE-Fluc reporter, luciferase luminescence, 18-24 h; Potency, µM (highest dose often 46 µM), for inactives: at the top dose activity change, negative = inhibition, hits mostly inhibitors; 2.1% of 360,000 active; also: potency is read from the fitted curve at half-maximal effect; % is scaled to controls: 0 for no effect and ±100 for the full control effect; nearly all actives have a fitted effect of over 60% in size
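Quantitative HTS in A549 cells stably bearing an antioxidant response element-firefly luciferase construct. Inhibition of Nrf2-driven transcription was scored by luminescence after 18-24 h of compound exposure at 37 °C.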
IL-2 act: activators of IL-2; activation, % (series mostly up to about 46 µM); IL-2 activation reporter assay, cell-based qHTS; stimulated with anti-CD3/CD4/CD28 beads; in transgenic mouse T cells; 0.065% of 360,000 active; in the data active = activation above about 50%; inconclusive = mostly about 30% to 49%; also: 0% is about no effect
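Unstimulated transgenic mouse T cells; 60-min compound exposure; bead-based TCR/CD4/CD28 stimulation; 18 h culture, 37 degrees C; dual fluorescence (EGFP, DsRed) plate cytometry.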
FLuc counter 3: blocks purified firefly luciferase in Nrf2 counterscreen | purified firefly luciferase, luminescence inhibition | 4% of 1,400 active | shares compounds with Nrf2 inh | Potency, µM (top dose mostly 57.5 µM), without a hit: at the highest dose activity change, negative = inhibition, usual class: inhibitors; also: potency is read from the fitted curve at half-maximal effect; % is scaled to controls: 0 for no effect and ±100 for the full control effect; nearly all actives have a fitted effect of over 65% in size
Target sequence (P08659 whole entry, looked up): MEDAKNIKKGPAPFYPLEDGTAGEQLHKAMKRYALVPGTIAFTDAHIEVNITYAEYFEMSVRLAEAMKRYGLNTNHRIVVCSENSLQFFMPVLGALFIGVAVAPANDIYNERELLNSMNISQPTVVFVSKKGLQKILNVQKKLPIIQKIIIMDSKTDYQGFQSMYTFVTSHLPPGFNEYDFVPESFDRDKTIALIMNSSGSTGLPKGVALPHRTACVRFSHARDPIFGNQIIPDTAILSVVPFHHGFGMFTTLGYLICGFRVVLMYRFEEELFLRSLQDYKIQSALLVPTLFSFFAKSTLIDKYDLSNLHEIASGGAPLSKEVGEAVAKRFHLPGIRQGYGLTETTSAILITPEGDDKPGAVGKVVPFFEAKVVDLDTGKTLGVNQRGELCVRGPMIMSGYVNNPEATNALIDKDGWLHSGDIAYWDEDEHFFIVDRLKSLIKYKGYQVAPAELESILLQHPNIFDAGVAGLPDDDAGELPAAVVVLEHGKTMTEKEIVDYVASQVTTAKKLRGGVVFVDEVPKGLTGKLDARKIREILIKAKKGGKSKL
A549 tox-2: toxic to A549 ARE-Fluc cells in Nrf2 counterscreen | shares compounds with Nrf2 inh | A549 ARE-Fluc cells, cytotoxicity counterscreen | Potency, µM (top dose mostly 46.1 µM), for inactives: top-dose activity change, negative = cytotoxicity, hits mostly inhibitors | 2% of 1,400 active;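 also: potency is read from the fitted curve at half-maximal effect; cells exposed to compounds for 18 to 24 hours; % is scaled to controls: 0 for no effect and ±100 for the full control effect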
ARE-Fluc inh: Nrf2 inhibition confirmed, A549 ARE-luciferase | shares compounds with Nrf2 inh | A549 ARE-firefly luciferase reporter, luminescence | Potency, µM (doses to about 46.1 µM), for inactives: top-dose activity change, negative = inhibition, most hits filed as inhibitors | 74% of 1,400 active | AID 720524; also: potency is read from the fitted curve at half-maximal effect; % is scaled to controls: 0 for no effect and ±100 for the full control effect; nearly all actives have a fitted effect of over 65% in size
Numbers without * were called inactive; ? = inconclusive; / = no result shown. Unless noted, calls follow the shape of the dose curve; as a rule, active = well fitted curve in the direction sought with a large enough effect; inconclusive = small, poorly fitted or top-dose-only effect, or another doubt; inactive = no such curve, though single readings can be large; an effect the other way counts as inactive or inconclusive.

SMILES | A549 tox-1 | Nrf2 ARE act | Nrf2 inh | IL-2 act | FLuc counter 3 | A549 tox-2 | ARE-Fluc inh
Cc1ccc(NC(=O)C2CCN(S(=O)(=O)c3ccc4c(c3)NC(=O)C(C)S4)CC2)cc1Cl (stereo not given) | ? | -0.5% | 1.3µM* | -0.3 | -9.6% | -27.4% | 9.2µM*
Cc1c(Cl)cccc1NS(=O)(=O)c1cc2c(cc1Cl)CCC(=O)N2 | -1.9% | / | ? | / | / | / | /
O=C(CSc1nnc(-c2cccnc2)s1)Nc1ccnc2ccccc12 | -7.9% | 3.1% | 4.11µM* | -0.8 | -19.1% | -10.5% | 5.17µM*
CCOc1ccc2ncc(C(=O)c3ccc(OC)cc3)c(N3CCN(CC)CC3)c2c1 | 3.1% | 5.9% | -13.1% | 2.6 | / | / | /
COc1ccc(C2Nc3ccccc3C(=O)N2Cc2ccco2)cc1COc1ccc(N)cc1 (stereo not given) | -14.8% | / | -8.4% | / | / | / | /
Cc1ccc(NS(=O)(=O)c2cc3c(cc2-c2ccccc2)NC(=O)CO3)cc1C | 2.6% | / | 2.1% | / | / | / | /
CCCC[n+]1c(/C=C/c2c(OC)cc(OC)cc2OC)ccc2ccccc21 | / | / | / | / | 2.2% | ? | 1.64µM*
COc1ccccc1NC(=O)Cn1cc(C(=O)c2ccco2)c2ccccc21 | -1.1% | 8.8% | -12.2% | -2.9 | / | / | /
O=C1C=CCC(/C=C/c2ccccc2)O1 (stereo not given) | -16.4% | 6.4% | 2.59µM* | -0.6 | -9.1% | ? | 1.3µM*
NS(=O)(=O)c1ccc(CNC(=S)Nc2ccc(Cl)c(Cl)c2)cc1 | -11.5% | 2.0% | -4.0% | -1.2 | / | / | /
COC(=O)C1=C(O)C(C(=O)OC)C(c2ccc(C)cc2)C(C#N)(C#N)C1c1ccc(C)cc1 (stereo not given) | / | 0.3% | 2.91µM* | 0.9 | 3.2% | ? | 14.6µM*
CC(C)Cn1c(N)c(C(=O)COC(=O)CC23CC4CC(CC(C4)C2)C3)c(=O)n(C)c1=O | ? | -0.3% | 2.06µM* | -0.4 | -28.2% | -12.2% | /
Cc1n[nH]c(C)c1CCc1nc2c3ccccc3nc(SCC(=O)Nc3ccccc3F)n2n1 | ? | -0.3% | ? | -1.3 | / | / | /
COc1ccc(C(=O)N(Cc2ccc(C(C)C)cc2)C2CCS(=O)(=O)C2)cc1 (stereo not given) | -18.4% | 4.9% | ? | / | / | / | /
COC(=O)c1c(NC(=O)C2c3ccccc3Oc3ccccc32)sc2c1CCC(C)C2 (stereo not given) | 8.9% | 4.1% | 8.8% | / | / | / | /
Cc1ccc(-c2onc(C)c2C)cc1S(=O)(=O)N1c2ccccc2CC1C (stereo not given) | -18.7% | 0.0% | 8.2µM* | / | 1.8% | -6.6% | ?
CCN(CC)S(=O)(=O)c1ccc(NC(=O)c2ccc(CN3CCOCC3)cc2)cc1 | -4.2% | 0.1% | 3.66µM* | -1.8 | 1.3% | -7.1% | 3.66µM*
COc1cc2c(cc1OC)CN(C(=O)CN1CCN(S(=O)(=O)c3ccccc3Br)CC1)CC2 | -6.8% | -0.6% | 1.84µM* | -1.0 | 2.7% | -16.4% | -4.7%
CCN(CC)S(=O)(=O)c1ccc(NC(=O)c2ccc(N3CCCC3=O)cc2)cc1 | -15.8% | -0.2% | 1.46µM* | -0.4 | -1.1% | -5.5% | 7.31µM*
O=C1N(c2ccccc2)C[C@@H]2C[C@@H](c3cc4ccccc4o3)N3CCC[C@@]123 | ? | 0.2% | 1.16µM* | -1.0 | -2.8% | -28.1% | 2.59µM*
C=CC[n+]1ccc(/C=C2\C=Cc3cc(C)ccc3N2CC)c2ccccc21 | ? | -3.7% | 7.31µM* | -0.6 | ? | ? | /
C=C(c1ccc2ccccc2n1)c1cccs1 | / | / | / | / | -5.6% | -29.7% | ?
CCC(=O)/C=C1/Sc2ccccc2N1CC | -0.8% | 0.1% | / | -2.1 | / | / | /
CN1CC=C2C(C#N)=C(N)C(C#N)(C#N)C(CCc3ccccc3)C2C1 (stereo not given) | 1.0% | 3.9% | -4.8% | 3.8 | / | / | /
Cc1ccc(S(=O)(=O)N2CCC(C(=O)Nc3ccc(C)c(Cl)c3)CC2)cc1 | -14.0% | 7.8% | ? | / | -2.3% | -16.5% | 7.31µM*
SMILES | A549 tox-1 | Nrf2 ARE act | Nrf2 inh | IL-2 act | FLuc counter 3 | A549 tox-2 | ARE-Fluc inh
COc1ccc(Cn2ncc3c4sc(C)cc4n(C)c3c2=O)cc1F | -1.8% | / | 2.9% | / | / | / | /
CN(Cc1ccc(OC(F)F)cc1)C(=O)c1cccc(S(=O)(=O)N2CCN(Cc3ccccc3)CC2)c1 | -17.0% | 0.0% | 6.51µM* | -4.8 | -0.5% | -23.2% | 6.51µM*
CN(C)c1ccc(/C=C/c2ccc3c4ccccc4ccc3[n+]2-c2ccccc2)cc1 | 10.3µM* | -3.0% | 3.66µM* | -8.0 | ? | 7.31µM* | 2.91µM*
CC1Sc2ccc(S(=O)(=O)N3CCN(c4ccccc4)CC3)cc2NC1=O (stereo not given) | -5.3% | 0.7% | 7.31µM* | -0.3 | -0.9% | -4.8% | ?
Cc1nn(C)c(C)c1CN(C)S(=O)(=O)c1ccc2ccccc2c1 | -29.9% | -0.2% | 2.51µM* | -1.3 | 0.6% | -1.0% | 1.16µM*
COc1ccc(CNC(=O)c2cccc(N3CCCS3(=O)=O)c2)cc1OC | -10.4% | -0.9% | 2.59µM* | / | -1.3% | -0.5% | ?
COc1cccc(CN(C)C(=O)c2cccc(S(=O)(=O)N3CCN(c4ccccc4)CC3)c2)c1OC | ? | -0.3% | 7.31µM* | 0.4 | 0.0% | ? | 0.116µM*
CN(C)c1ccc(/C=C/c2cc3ccccc3c[n+]2C)cc1 | / | / | / | / | -22.1% | ? | 6.51µM*
CCCC(=O)NC(c1cccs1)c1cc(Cl)c2cccnc2c1O (stereo not given) | -17.3% | -1.9% | 5.17µM* | -1.7 | 0.6% | -19.7% | 7.31µM*
O=C(Nc1ccc(S(=O)(=O)N2CCCCC2c2cccnc2)cc1)c1ccccc1F (stereo not given) | 3.2% | -0.2% | 0.1% | -2.4 | / | / | /
Cc1ccc2c(c1)c(/C=C/c1cc[n+](C)cc1)c(C)n2C | ? | -2.2% | 3.66µM* | 3.9 | -8.4% | ? | 6.51µM*
CS(=O)(=O)N1CCc2cc(-c3csc(NC(=O)C(c4ccccc4)c4ccccc4)n3)ccc21 | -5.7% | 0.6% | -18.6% | 0.7 | / | / | /
Cc1cc(N2CCN(C)CC2)nc2ccc(NC(=O)c3ccc(Br)o3)cc12 | -9.1% | 3.9% | 20.1% | -0.5 | / | / | /
O=C(Nc1cccn(Cc2c(Cl)cccc2Cl)c1=O)c1ccccc1Cl | -25.8% | -0.6% | 1.46µM* | -4.4 | -25.3% | 0.8% | 9.2µM*
